Shown are actives, neighbours in structure and some others; about 21% of the full set was active somewhere.
Pf growth 48h – P. falciparum growth inhibition at 48 hours (one generation); P. falciparum luciferase growth in erythrocytes, 48 h; Potency, µM (highest dose often 28.7 µM), for the others: at the top dose activity change, negative = inhibition, usual class: inhibitors; 310,000 compounds, 5.9% hits; AID 504832; active = well fitted inhibition curve with a large enough effect; inconclusive = small, poorly fitted or top-dose-only effect, or another doubt; inactive = no such curve, though single readings can be large or run the other way; note: potency is the fitted concentration of half-maximal effect; % is set by controls: 0 for no effect and ±100 for the full control effect
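In quantitative HTS format, infected erythrocytes bearing luciferase-reporter parasites were treated for a single generation at 37 C. Luminescence after adding detection reagent served as the growth measure.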
Shiga inhibitor – Shiga toxin inhibition; inhibition, % at 38.7 µM; AID 2315; Vero cells, Shiga toxin protein synthesis inhibition reporter; 290,000 compounds, 9.2% hits; in the data active = inhibition mostly above about 28%, no sharp cut-off; inactive = mostly below about 43%; note: 0% is about no effect
NS1 inh – inhibitors of influenza NS1 protein function | Potency, µM (highest dose often 46.1 µM), inactives show at the top dose activity, positive = more growth | 270,000 compounds, 0.4% hits; note: potency is the fitted concentration of half-maximal effect; actives are rising curves; nearly all actives have a fitted effect of over 50% in size
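Compounds were scored for reversing the slow growth caused by influenza A NS1 in S. cerevisiae, measured by optical density at 600 nm. Assay medium contained 2% galactose at pH 6.0; NS1-free yeast of the same strain were the positive control.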
Cycloheximide cs – affects cycloheximide protein synthesis inhibition readout, counter-screen | cell reporter, cycloheximide protein synthesis inhibition counterscreen | max response, % | 300,000 compounds, 12% hits; in the data active = max response mostly above about 13%, no sharp cut-off; inactive = mostly below about 14%; note: read at 38.3 µM for the half of the compounds with a filed dose; 0% is about no effect
SARS PLpro yeast – inhibitors of SARS-CoV papain-like protease in yeast. S. cerevisiae expressing SARS-CoV PLpro, growth rescue. 330,000 compounds, 0.19% hits. AID 485353. Potency, µM (top dose mostly 32.9 µM), inactives show at the top dose activity, positive = growth rescue, most hits filed as activators; note: potency is the fitted concentration of half-maximal effect; 0% is about no effect; nearly all actives have a fitted effect of over 55% in size
Pf growth 96h – P. falciparum growth inhibition at 96 hour, primary screen for plastid delayed-death inhibitors. P. falciparum luciferase reporter growth, 96 h. Potency, µM (top dose mostly 28.7 µM), for the others: at the highest dose activity change, negative = inhibition, hits mostly inhibitors. 320,000 compounds, 6.9% hits. AID 504834; active = well fitted inhibition curve with a large enough effect; inconclusive = small, poorly fitted or top-dose-only effect, or another doubt; inactive = no such curve, though single readings can be large or run the other way; note: potency is the fitted concentration of half-maximal effect; % is set by controls: 0 for no effect and ±100 for the full control effect
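Compounds incubated with erythrocytes infected by luciferase-expressing P. falciparum (2% hematocrit, 0.05% parasitemia final) for 96 hours, 37 C in 5% CO2. Growth inhibition scored as decreased luciferase luminescence.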
The depositor's hits bear a star; ? = inconclusive; / = not tested or not shown; [ ] = dose if it differs, or a comment. Unless noted, calls come from the whole dose curve.

SMILES	Pf growth 48h	Shiga inhibitor	NS1 inh	Cycloheximide cs	SARS PLpro yeast	Pf growth 96h
CC(=O)c1ccc(S(=O)(=O)Nc2cccc(-c3cn4c(n3)SCC4)c2)cc1	3%	12	/	14	-1%	?
CCOc1cc(/C=N/Nc2nnc(C)n2N)ccc1O	?	50*	-2%	25*	-7%	0%
CCN1CCN(C(c2ccccc2)c2nnnn2Cc2ccc3c(c2)OCO3)CC1 (centres undefined)	22%	-7	-2%	-3	1%	19%
O=C(Nc1cnn(C23CC4CC(CC(C4)C2)C3)c1)c1cc(-c2ccccc2)on1	10µM*	-4	-3%	-2	4%	/
CCN(CC)c1ccc(-c2n[nH]c(=S)n2-c2ccccc2)cc1	-27%	16	-8%	-2	0%	?
Fc1ccc(C2CC(c3cccs3)=NN2c2ccccc2)cc1 (centres undefined)	?	19	/	5	12%	-9%
COCCn1c(N)c(Sc2ccc([N+](=O)[O-])cc2)c(=O)[nH]c1=O	-32%[5.75 µM]	-24	5%	-4	-1%	-35%[5.75 µM]
COc1ccc(CC(=O)Nc2ccc(N3CCOCC3)cc2)cc1S(=O)(=O)N1CCOCC1	15%	-6	3%	10	0%	-6%
COc1ccc(/C=C2\Cc3ccccc3C2=O)cc1OC	6%	75*	-34%	28*	-1%	-31%
O=C(CC1CCCCC1)NCCOc1ccccc1	27%	50*	3%	9.7*	30%	-9%
COc1ccccc1N1CCN(C(=O)c2cc(-c3ccc(F)cc3)on2)CC1	5%	4	-4%	-4	-3%	47%
O=C(CCC(=O)c1cccs1)NCc1ccc(F)cc1	/	-2	3%	-5	1%	36%
O=C(Nc1ccc2nc3n(c(=O)c2c1)CCCCC3)C(=O)N1CCN(c2ccccc2F)CC1	?	-7	7%	-8	4%	68%
COc1cc(CC(=O)NCCc2ccc(S(N)(=O)=O)cc2)cc(OC)c1OC	0%	-23	9%	-1	0%	/
O=C(COC(=O)C1CC(=O)N(CCc2ccccc2)C1)c1ccc[nH]1 (centres undefined)	-2%	/	/	/	1%	-1%
Cc1ccc(-n2cc(CNC(C)Cn3cncn3)c(-c3ccc(F)cc3)n2)cc1 (centres undefined)	7.4µM*	39	-5%	10	-2%	11%
COc1cc(-c2nn3c(-c4ccccn4)nnc3s2)cc(OC)c1OC	20%	-33	3%	-1	-2%	-10%
COc1ccc(C(=O)CSc2nccn2C)cc1	103%	67*	-10%	29*	-10%	114%
CCN(Cc1ccc(C#CCCO)cc1)CC1CCCN(CCc2cccc(OC)c2)C1 (centres undefined)	?	1	-12%	1	-8%	2.1µM*
Cc1nc2sc3c(c2c(=O)o1)CCC3	45%	23	-10%	-2	-9%	?
c1ccc(-c2nnc3sc(-c4ccncc4)nn23)cc1	-26%	-16	-1%	-3	2%	/
Cc1ccccc1-c1nnc(SCc2ccccc2F)o1	85%	87*	-48%	58*	-22%	?
Cc1cc(C)nc(SCc2nnc(SCC(=O)N3CCCc4ccccc43)n2C)n1	?	-4	-5%	1	1%	123%
COCCCC1CCN(C(=O)C2CCC(=O)N(CCc3ccccc3)C2)CC1 (centres undefined)	?	56*	-4%	46*	7%	-20%
COc1cc(NC(=S)NC(=O)c2ccc(C(C)(C)C)cc2)ccc1NC(=O)c1cccs1	?	-12	10%	-4	23%	?
SMILES	Pf growth 48h	Shiga inhibitor	NS1 inh	Cycloheximide cs	SARS PLpro yeast	Pf growth 96h
N#Cc1ccc(CSc2ccc(S(=O)(=O)N3CCCCCC3)cn2)cc1	43%	/	/	/	-4%	76%
CCC1CCc2sc(C(=O)NCc3ccccn3)cc2C1 (centres undefined)	-16%	61*	-30%	37*	-5%	?
COC(=O)C(NC(C)=O)(Nc1nc2ccc(S(C)(=O)=O)cc2s1)C(F)(F)F (centres undefined)	24%	-4	1%	1	-2%	4%
CCc1ccc(NC(=S)Nc2cccc3cnccc23)cc1	?	65*	/	36*	-13%	?
O=C1S/C(=C/c2ccc(N3CCOCC3)o2)C(=O)N1Cc1c(F)cccc1Cl	5%	1	-1%	6	-23%	/
CC(C)(C)c1ccc(/C=C2/SC(N3CCCC3)=NC2=O)cc1	?	28	0%	16	-2%	?
